The record followed here is PubChem BioAssay (NCI).

Among the test systems are SK-MEL-2 melanoma; EKVX NSCLC; SN12C renal; UO-31 renal; TK-10 renal; ACHN renal; CAKI-1 renal; A498 renal; CCRF-CEM leukemia; MOLT-4 leukemia; RPMI-8226 leukemia; OVCAR-8 ovarian; OVCAR-5 ovarian; OVCAR-4 ovarian; SK-OV-3 ovarian; IGROV1 ovarian; OVCAR-3 ovarian; HS 578T breast; NCI/ADR-RES ovarian.
Holding throughout (experiment): NCI-60 one-dose screen, 48 h (100 = growth as untreated, 0 = no growth, -100 = all killed)
Holding throughout (settings): 10 µM unless noted

About 83,000 compounds went through this panel and 20% of them were active in at least one assay; those are over-represented in the sample as a whole.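 Note: values are percent growth. 100 is the growth of untreated cells, values between 100 and 0 indicate rising inhibition; between -100 and 0 indicates cell death.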 A number with no mark means an inactive call. Calls of active or inactive are those of the source. The calls were made as follows: active = growth percent below 10; inactive = the rest.

Take `Cc1ccc2c(c1)Sc1c(ccc3ccccc13)N2`: the growth in the experiment with SK-MEL-2 melanoma was 116%; in the experiment with EKVX NSCLC, 72.8%; with SN12C renal it was 81.8%; in the experiment with UO-31 renal, 60.1%; in the experiment with TK-10 renal, 127%; with ACHN renal, 64.5%. The growth in the experiment with CAKI-1 renal is 73.4%; in the experiment on A498 renal, 91.7%; in the experiment with CCRF-CEM leukemia it was 67.6%; in the experiment on MOLT-4 leukemia, 32.4%; in the experiment on RPMI-8226 leukemia, 50.4%; with OVCAR-8 ovarian, 72.3%. For the same compound, the growth in the experiment on OVCAR-5 ovarian was 109%; with OVCAR-4 ovarian it was 73.5%; with SK-OV-3 ovarian, 73.1%; with IGROV1 ovarian, 42.3%; in the experiment with OVCAR-3 ovarian, 70.8%; in the experiment on HS 578T breast, 66.4%.

On to `C=CCSc1nc2ccccc2cc1/C=N/O`, for which the growth with SK-MEL-2 melanoma is 84.4%; in the experiment on EKVX NSCLC, 76.6%; in the experiment with SN12C renal, 89.5%; in the experiment on UO-31 renal, 58.9%; in the experiment with TK-10 renal, 108%; in the experiment with ACHN renal, 87.6%. Also, the growth is 75.1% with CAKI-1 renal; 98% in the experiment on A498 renal; 95.5% in the experiment on CCRF-CEM leukemia; 86.7% in the experiment with MOLT-4 leukemia; 86.7% with RPMI-8226 leukemia; 89.6% with OVCAR-8 ovarian. Further, the growth is 78.6% in the experiment with OVCAR-5 ovarian; 107% with OVCAR-4 ovarian; 68.2% with SK-OV-3 ovarian; 74.1% in the experiment with IGROV1 ovarian; 92.1% in the experiment on OVCAR-3 ovarian; 72.2% in the experiment on HS 578T breast.

Consider `Cc1ccc(C(=NN=C(N)N)c2ccc(C)cc2)cc1`, for which the growth in the experiment on SK-MEL-2 melanoma is -4.66% (active); in the experiment on EKVX NSCLC, 52.4%; in the experiment with SN12C renal, 22.6%; in the experiment with UO-31 renal, 21%; with TK-10 renal, 12.9%; in the experiment with ACHN renal it was 23.8%. The growth in the experiment with CAKI-1 renal was 27.1%; with A498 renal, 17.1%; in the experiment with CCRF-CEM leukemia it was 14.7%; in the experiment on MOLT-4 leukemia, 5.74% (active); in the experiment with RPMI-8226 leukemia, 1.96% (active); with OVCAR-8 ovarian, 6.75% (active). Also, the growth with OVCAR-5 ovarian is 30.8%; in the experiment on OVCAR-4 ovarian, 31.2%; with SK-OV-3 ovarian, -10.8% (active); with IGROV1 ovarian, 5.38% (active); with OVCAR-3 ovarian it was -34.8% (active); in the experiment on HS 578T breast, 32.4%. Further, the growth with NCI/ADR-RES ovarian was 6.63% (active).

As for `CC(=O)O[C@]1(C(C)=O)CCC2C3C[C@H](C)C4=CC(=O)CC[C@]4(C)C3CC[C@@]21C` (stereo not given in full), the growth in the experiment with SK-MEL-2 melanoma is 98.1%; in the experiment on EKVX NSCLC, 72.6%; with SN12C renal it was 63.1%; in the experiment with UO-31 renal, 65.6%; in the experiment with TK-10 renal it was 106%; in the experiment on ACHN renal, 96.6%. Moreover, the growth in the experiment on CAKI-1 renal is 73.8%; with A498 renal, 103%; with CCRF-CEM leukemia it was 81.8%; in the experiment on MOLT-4 leukemia, 81.7%; with RPMI-8226 leukemia it was 58.9%; in the experiment with OVCAR-8 ovarian, 91.7%. Further, the growth is 90.6% in the experiment with OVCAR-5 ovarian; 93% in the experiment on OVCAR-4 ovarian; 81.9% with SK-OV-3 ovarian; 81.6% with IGROV1 ovarian; 115% in the experiment on OVCAR-3 ovarian; 130% in the experiment with HS 578T breast. Moreover, the growth in the experiment on NCI/ADR-RES ovarian was 79.6%.

Take `COCCc1ccc(OCC(O)CNC(C)C)cc1` (stereo not given): the growth was 108% with SK-MEL-2 melanoma; 96% in the experiment with EKVX NSCLC; 109% in the experiment on SN12C renal; 79.4% in the experiment with UO-31 renal; 110% with TK-10 renal; 108% with ACHN renal. Besides, the growth was 96.4% with CAKI-1 renal; 103% in the experiment with A498 renal; 96% in the experiment with CCRF-CEM leukemia; 91.4% in the experiment on MOLT-4 leukemia; 98.1% in the experiment with RPMI-8226 leukemia; 101% with OVCAR-8 ovarian. The growth in the experiment on OVCAR-5 ovarian is 110%; in the experiment on OVCAR-4 ovarian, 98.8%; in the experiment with SK-OV-3 ovarian it was 106%; in the experiment with IGROV1 ovarian, 104%; in the experiment on OVCAR-3 ovarian it was 118%; in the experiment on HS 578T breast, 101%. Further, in the experiment on NCI/ADR-RES ovarian, the growth is 105%.

Regarding `CCN(CC)c1ccc(C(=O)c2ccc(N(CC)CC)cc2)cc1`, the growth with SK-MEL-2 melanoma is 18.7%; with EKVX NSCLC, 55%; in the experiment with SN12C renal, 40.8%; with UO-31 renal, 60.4%; in the experiment with TK-10 renal it was 35.1%; in the experiment on ACHN renal, 53.1%. In addition, the growth in the experiment on CAKI-1 renal was 43.4%; in the experiment with A498 renal it was 41.1%; in the experiment on CCRF-CEM leukemia, 19.8%; with MOLT-4 leukemia, 24.3%; in the experiment with RPMI-8226 leukemia, 20.8%; with OVCAR-8 ovarian, 32.2%. Further, the growth in the experiment with OVCAR-5 ovarian is 40.8%; with OVCAR-4 ovarian, 61.4%; in the experiment on SK-OV-3 ovarian, -1.44% (active); in the experiment on IGROV1 ovarian it was 37.3%; in the experiment on OVCAR-3 ovarian, -20.3% (active); in the experiment on HS 578T breast it was 36.2%. Besides, the growth in the experiment on NCI/ADR-RES ovarian is -27.8% (active).

On to `Cc1ccc(S(=O)(=O)n2cc(CNc3ccc(N4CCOCC4=O)cc3)c3ccccc32)cc1`, for which the growth with SK-MEL-2 melanoma was 102%; in the experiment on EKVX NSCLC, 98.5%; in the experiment with SN12C renal, 84.3%; in the experiment with UO-31 renal, 43.3%; in the experiment with TK-10 renal it was 65.2%; in the experiment with ACHN renal it was 46.7%. The growth in the experiment on CAKI-1 renal was 30.4%; with A498 renal it was -51.1% (active); with CCRF-CEM leukemia, 53.5%; in the experiment with MOLT-4 leukemia it was 82.7%; in the experiment with RPMI-8226 leukemia, 67.9%; in the experiment with OVCAR-8 ovarian, 81.7%. Moreover, the growth is 30.1% with OVCAR-5 ovarian; 62.3% with OVCAR-4 ovarian; 87.4% in the experiment with SK-OV-3 ovarian; 67.5% in the experiment on IGROV1 ovarian; 86.8% with OVCAR-3 ovarian; 89.6% with HS 578T breast. In addition, the growth in the experiment on NCI/ADR-RES ovarian is 78%.

For `COc1ccc2[nH]c(O)c(C(=Nc3ccc(N(C)C(=O)CN4CCN(C)CC4)cc3)c3ccccc3)c2c1`, the growth in the experiment on SK-MEL-2 melanoma is 33.2%; in the experiment with EKVX NSCLC, 52.3%; in the experiment on SN12C renal it was 20%; in the experiment with UO-31 renal, 18.8%; with TK-10 renal, 51.8%; with ACHN renal it was 25.3%. The growth was 24.6% in the experiment on CAKI-1 renal; -11.3% (active) with A498 renal; 23.2% in the experiment with CCRF-CEM leukemia; 14.6% in the experiment with MOLT-4 leukemia; 38.8% with RPMI-8226 leukemia; 43.9% in the experiment on OVCAR-8 ovarian. The growth in the experiment on OVCAR-5 ovarian was 49.2%; with OVCAR-4 ovarian, 47.1%; with SK-OV-3 ovarian, 5.77% (active); in the experiment with IGROV1 ovarian, 22.5%; in the experiment with OVCAR-3 ovarian, 75.9%; with HS 578T breast, -16.8% (active). In addition, the growth in the experiment on NCI/ADR-RES ovarian was 82.2%.
